# Reference: the supplement of paper PMC8728848
# The full list was thinned out, with the strongest signals kept by preference.
# B1: Cohesin-hLangerin (Homo sapiens) (protein)
# chain: LDDLDAVRIKVDTVNAKPGDTVRIPVRFSGIPSKGIANCDFVYSYDPNVLEIIEIEPGDIIVDPNPDKSFDTAVYPDRKIIVFLFAEDSGTGAYAITKDGVFATIVAKVKEGAPNGLSVIKFVEVGGFANNDLVEQKTQFFDGGANVGDTTEPATPTTPVTTPTTTDDLDAASYPRFMGTISDVKTNVQLLKGRVDNISTLDSEIKKNSDGMEAAGVQIQMVNESLGYVRSQFLKLKTSVEKANAQIQILTRSWEEVSTLNAQIPELKSDLEKASALNTKIRALQGSLENMSKLLKRQNDILQVVSQGWKYFKGNFYYFSLIPKTWYSAEQFCVSRNSHLTSVTSESEQEFLYKTAGGLIYWIGLTKAGMEGDWSWVDDTPFNKVQSARFWIPGEPNNAGNNEHCGNIKAPSLQAWNDAPCDKTFLFICKRPYVPSEPHHHHHH
# Columns and labels:
# Experiment in all cases: glycan array binding signal (z-score within array); higher = stronger binding
# Conditions in all cases: glycan notation: IUPAC condensed, linker removed
# [1] = biological target: Fuc(a1-2)Gal(b1-3)[Fuc(a1-4)]GlcNAc(b1-2)Man(a1-3)[Fuc(a1-2)Gal(b1-3)[Fuc(a1-4)]GlcNAc(b1-2)Man(a1-6)]Man(b1-4)GlcNAc(b1-4)[Fuc(a1-6)]GlcNAc(b1-4)[Fuc(a1-6)]GlcNAc
# Method in brief: (§1)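 The Consortium for Functional Glycomics database supplied 3228 glycan arrays, of which those lacking an available protein sequence were dropped. The binding signal, a within-array Z-score, was averaged across arrays of the same protein sequence and across linkers. Negative scores can be read as non-binding.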
# Fuc(a1-2)Gal6S(b1-4)Glc = biological target: Fuc(a1-2)Gal6S(b1-4)Glc
# Method in brief: as §1
# [2] = biological target: Fuc(a1-2)[Gal(a1-3)]Gal(b1-3)GlcNAc(b1-2)Man(a1-3)[Fuc(a1-2)[Gal(a1-3)]Gal(b1-3)GlcNAc(b1-2)Man(a1-6)]Man(b1-4)GlcNAc(b1-4)[Fuc(a1-6)]GlcNAc
# Method in brief: as §1
# [3] = biological target: Fuc(a1-2)[Gal(a1-3)]Gal(b1-3)GlcNAc(b1-6)GalNAc
# Method in brief: as §1
# [4] = biological target: Fuc(a1-2)[Gal(a1-3)]Gal(b1-4)GlcNAc(b1-2)Man(a1-3)[Fuc(a1-2)[Gal(a1-3)]Gal(b1-4)GlcNAc(b1-2)Man(a1-6)]Man(b1-4)GlcNAc(b1-4)[Fuc(a1-6)]GlcNAc
# Method in brief: as §1
# [5] = biological target: Fuc(a1-2)[Gal(a1-3)]Gal(b1-4)GlcNAc(b1-3)[Fuc(a1-2)[Gal(a1-3)]Gal(b1-4)GlcNAc(b1-6)]GalNAc
# Method in brief: as §1
# [6] = biological target: Fuc(a1-2)[Gal(a1-3)]Gal(b1-4)GlcNAc(b1-6)GalNAc
# Method in brief: as §1
# [7] = biological target: Fuc(a1-2)[Gal(a1-4)]Gal(b1-4)GlcNAc
# Method in brief: as §1
# [8] = biological target: Fuc(a1-2)[GalNAc(a1-3)]Gal(b1-3)GalNAc(a1-3)[Fuc(a1-2)]Gal(b1-4)GlcNAc
# Method in brief: as §1
# [9] = biological target: Fuc(a1-2)[GalNAc(a1-3)]Gal(b1-3)GlcNAc(b1-2)Man(a1-3)[Fuc(a1-2)[GalNAc(a1-3)]Gal(b1-3)GlcNAc(b1-2)Man(a1-6)]Man(b1-4)GlcNAc(b1-4)[Fuc(a1-6)]GlcNAc
# Method in brief: as §1
# [10] = biological target: Fuc(a1-3)[Gal(b1-4)]GlcNAc(b1-3)Gal(b1-4)[Fuc(a1-3)]GlcNAc
# Method in brief: as §1
# [11] = biological target: Fuc(a1-3)[Gal(b1-4)]GlcNAc(b1-3)Gal(b1-4)[Fuc(a1-3)]GlcNAc(b1-3)Gal(b1-4)[Fuc(a1-3)]GlcNAc
# Method in brief: as §1
# [12] = biological target: Gal(b1-3)GalNAc(a1-3)[Fuc(a1-2)]Gal(b1-4)Glc
# Method in brief: as §1
# [13] = biological target: Gal(b1-3)GlcNAc(b1-2)Man(a1-3)[Gal(b1-3)GlcNAc(b1-2)Man(a1-6)]Man(b1-4)GlcNAc(b1-4)[Fuc(a1-6)]GlcNAc
# Method in brief: as §1
# [14] = biological target: Gal(b1-3)GlcNAc(b1-2)Man(a1-3)[GlcNAc(b1-4)][Gal(b1-3)GlcNAc(b1-2)Man(a1-6)]Man(b1-4)GlcNAc(b1-4)GlcNAc
# Method in brief: as §1
# [15] = biological target: Gal(b1-3)GlcNAc(b1-2)[Gal(b1-3)GlcNAc(b1-6)]Man(a1-6)[Gal(b1-3)GlcNAc(b1-2)Man(a1-3)]Man(b1-4)GlcNAc(b1-4)GlcNAc
# Method in brief: as §1
# [16] = biological target: Gal(b1-3)GlcNAc(b1-3)Gal(b1-4)GlcNAc(b1-3)Gal(b1-4)GlcNAc(b1-2)[Gal(b1-3)GlcNAc(b1-3)Gal(b1-4)GlcNAc(b1-3)Gal(b1-4)GlcNAc(b1-6)]Man(a1-6)[Gal(b1-3)GlcNAc(b1-3)Gal(b1-4)GlcNAc(b1-3)Gal(b1-4)GlcNAc(b1-2)Man(a1-3)]Man(b1-4)GlcNAc(b1-4)[Fuc(a1-6)]GlcNAc
# Method in brief: as §1
# Gal(b1-4)Glc = biological target: Gal(b1-4)Glc
# Method in brief: as §1
# [17] = biological target: Gal(b1-4)GlcNAc(b1-2)Man(a1-3)Man(b1-4)GlcNAc(b1-4)GlcNAc
# Method in brief: as §1
# [18] = biological target: Gal(b1-4)GlcNAc(b1-2)Man(a1-3)[Gal(b1-4)GlcNAc(b1-2)Man(a1-6)][GlcNAc(b1-4)]Man(b1-4)GlcNAc(b1-4)[Fuc(a1-6)]GlcNAc
# Method in brief: as §1
# [19] = biological target: Gal(b1-4)GlcNAc(b1-3)Gal(b1-3)GlcNAc
# Method in brief: as §1
# [20] = biological target: Gal(b1-4)GlcNAc(b1-3)Gal(b1-4)GlcNAc(b1-2)[Gal(b1-4)GlcNAc(b1-3)Gal(b1-4)GlcNAc(b1-6)]Man(a1-6)[Gal(b1-4)GlcNAc(b1-3)Gal(b1-4)GlcNAc(b1-2)Man(a1-3)]Man(b1-4)GlcNAc(b1-4)GlcNAc
# Method in brief: as §1
# [21] = biological target: Gal(b1-4)GlcNAc(b1-3)Gal(b1-4)GlcNAc(b1-3)Gal(b1-4)GlcNAc(b1-3)Gal(b1-4)GlcNAc(b1-3)Gal(b1-4)GlcNAc(b1-2)[Gal(b1-4)GlcNAc(b1-3)Gal(b1-4)GlcNAc(b1-3)Gal(b1-4)GlcNAc(b1-3)Gal(b1-4)GlcNAc(b1-3)Gal(b1-4)GlcNAc(b1-6)]Man(a1-6)[Gal(b1-4)GlcNAc(b1-3)Gal(b1-4)GlcNAc(b1-3)Gal(b1-4)GlcNAc(b1-3)Gal(b1-4)GlcNAc(b1-3)Gal(b1-4)GlcNAc(b1-2)Man(a1-3)]Man(b1-4)GlcNAc(b1-4)[Fuc(a1-6)]GlcNAc
# Method in brief: as §1
# [22] = biological target: Gal(b1-4)GlcNAc(b1-3)GalNAc
# Method in brief: as §1
# Gal3S4S(b1-4)GlcNAc = biological target: Gal3S4S(b1-4)GlcNAc
# Method in brief: as §1
# Gal6S(b1-3)GlcNAc6S = biological target: Gal6S(b1-3)GlcNAc6S
# Method in brief: as §1
# Gal6S(b1-4)Glc6S = biological target: Gal6S(b1-4)Glc6S
# Method in brief: as §1
# Gal6S(b1-4)GlcNAc = biological target: Gal6S(b1-4)GlcNAc
# Method in brief: as §1
# Gal6S(b1-4)GlcNAc6S = biological target: Gal6S(b1-4)GlcNAc6S
# Method in brief: as §1
# [23] = biological target: GlcNAc(a1-4)Gal(b1-4)GalNAc
# Method in brief: as §1
# [24] = biological target: GlcNAc(b1-2)[GlcNAc(b1-4)]Man(a1-3)[GlcNAc(b1-4)][GlcNAc(b1-2)[GlcNAc(b1-6)]Man(a1-6)]Man(b1-4)GlcNAc(b1-4)[Fuc(a1-6)]GlcNAc
# Method in brief: as §1
# [25] = biological target: GlcNAc(b1-3)Gal(b1-4)GlcNAc(b1-2)Man(a1-3)[GlcNAc(b1-3)Gal(b1-4)GlcNAc(b1-2)Man(a1-6)]Man(b1-4)GlcNAc(b1-4)GlcNAc
# Method in brief: as §1
# [26] = biological target: GlcNAc(b1-3)Gal(b1-4)GlcNAc(b1-3)Gal(b1-4)GlcNAc(b1-2)[GlcNAc(b1-3)Gal(b1-4)GlcNAc(b1-3)Gal(b1-4)GlcNAc(b1-6)]Man(a1-6)[GlcNAc(b1-3)Gal(b1-4)GlcNAc(b1-3)Gal(b1-4)GlcNAc(b1-2)Man(a1-3)]Man(b1-4)GlcNAc(b1-4)[Fuc(a1-6)]GlcNAc
# Method in brief: as §1
# [27] = biological target: Man(a1-2)Man(a1-2)Man(a1-6)[Man(a1-3)]Man
# Method in brief: as §1
# [28] = biological target: Man(a1-2)Man(a1-3)[Man(a1-2)Man(a1-6)]Man(a1-6)[Man(a1-2)Man(a1-2)Man(a1-3)]Man
# Method in brief: as §1
# [29] = biological target: Man(a1-2)Man(a1-3)[Man(a1-6)]Man(a1-6)[Man(a1-2)Man(a1-3)]Man(b1-4)GlcNAc(b1-4)GlcNAc
# Method in brief: as §1
# [30] = biological target: Man(a1-2)Man(a1-6)[Man(a1-3)]Man(a1-6)[Man(a1-2)Man(a1-2)Man(a1-3)]Man(b1-4)GlcNAc(b1-4)GlcNAc
# Method in brief: as §1
# Neu5Ac(a2-3)Gal = biological target: Neu5Ac(a2-3)Gal
# Method in brief: as §1
# [31] = biological target: Neu5Ac(a2-3)Gal(b1-3)GlcNAc(b1-3)GalNAc
# Method in brief: as §1
# [32] = biological target: Neu5Ac(a2-3)Gal(b1-3)[Fuc(a1-4)]GlcNAc(b1-3)Gal(b1-4)[Fuc(a1-3)]GlcNAc
# Method in brief: as §1
# [33] = biological target: Neu5Ac(a2-3)Gal(b1-4)GlcNAc(b1-2)[Neu5Ac(a2-3)Gal(b1-4)GlcNAc(b1-6)]Man(a1-6)[Neu5Ac(a2-3)Gal(b1-4)GlcNAc(b1-2)Man(a1-3)][GlcNAc(b1-4)]Man(b1-4)GlcNAc(b1-4)GlcNAc
# Method in brief: as §1
# [34] = biological target: Neu5Ac(a2-3)Gal(b1-4)[Fuc(a1-3)]GlcNAc(b1-3)GalNAc
# Method in brief: as §1
# [35] = biological target: Neu5Ac(a2-8)Neu5Ac(a2-3)Gal(b1-3)GalNAc(b1-4)[Neu5Ac(a2-3)]Gal(b1-4)Glc
# Method in brief: as §1
# [36] = biological target: Neu5Ac(b2-6)Gal(b1-4)GlcNAc
# Method in brief: as §1
# [37] = biological target: Neu5Gc(a2-8)Neu5Ac(a2-3)Gal(b1-4)GlcNAc
# Method in brief: as §1
# [38] = biological target: Neu5Gc(a2-8)Neu5Gc(a2-6)Gal(b1-4)GlcNAc
# Method in brief: as §1
binder,measurement,setting,value
B1,glycan array binding signal (z-score),[1],0.805
same,glycan array binding signal (z-score),Fuc(a1-2)Gal6S(b1-4)Glc,-0.399
same,glycan array binding signal (z-score),[2],3.97
same,glycan array binding signal (z-score),[3],-0.238
same,glycan array binding signal (z-score),[4],3.4
same,glycan array binding signal (z-score),[5],1.3
same,glycan array binding signal (z-score),[6],-0.388
same,glycan array binding signal (z-score),[7],-0.301
same,glycan array binding signal (z-score),[8],-0.411
same,glycan array binding signal (z-score),[9],2.27
same,glycan array binding signal (z-score),[10],-0.026
same,glycan array binding signal (z-score),[11],-0.424
same,glycan array binding signal (z-score),[12],-0.311
same,glycan array binding signal (z-score),[13],0.003
same,glycan array binding signal (z-score),[14],4.37
same,glycan array binding signal (z-score),[15],4.81
same,glycan array binding signal (z-score),[16],5.37
same,glycan array binding signal (z-score),Gal(b1-4)Glc,-0.309
same,glycan array binding signal (z-score),[17],-0.352
same,glycan array binding signal (z-score),[18],-0.449
same,glycan array binding signal (z-score),[19],-0.419
same,glycan array binding signal (z-score),[20],3.41
same,glycan array binding signal (z-score),[21],0.332
same,glycan array binding signal (z-score),[22],-0.438
same,glycan array binding signal (z-score),Gal3S4S(b1-4)GlcNAc,-0.417
same,glycan array binding signal (z-score),Gal6S(b1-3)GlcNAc6S,5.12
same,glycan array binding signal (z-score),Gal6S(b1-4)Glc6S,4
same,glycan array binding signal (z-score),Gal6S(b1-4)GlcNAc,3.76
same,glycan array binding signal (z-score),Gal6S(b1-4)GlcNAc6S,4.85
same,glycan array binding signal (z-score),[23],-0.401
same,glycan array binding signal (z-score),[24],-0.2
same,glycan array binding signal (z-score),[25],-0.336
same,glycan array binding signal (z-score),[26],4.94
same,glycan array binding signal (z-score),[27],5.38
same,glycan array binding signal (z-score),[28],6.69
same,glycan array binding signal (z-score),[29],-0.429
same,glycan array binding signal (z-score),[30],6.34
same,glycan array binding signal (z-score),Neu5Ac(a2-3)Gal,-0.391
same,glycan array binding signal (z-score),[31],-0.31
same,glycan array binding signal (z-score),[32],3.62
same,glycan array binding signal (z-score),[33],-0.447
same,glycan array binding signal (z-score),[34],0.356
same,glycan array binding signal (z-score),[35],-0.417
same,glycan array binding signal (z-score),[36],-0.412
same,glycan array binding signal (z-score),[37],-0.431
same,glycan array binding signal (z-score),[38],-0.412
